Assay outcomes deposited in PubChem by National Center for Advancing Translational Sciences (NCATS).
This is a sample that favours compounds with a hit; in the whole collection about 2.7% have one here.
TGFb SMAD3 inh: inhibitors of TGF-b signaling; AID 588855; actives 1.2% (n = 410,000); Potency, µM (doses to about 46.1 µM), without a hit: at the top dose activity, negative = inhibition, actives largely listed as inhibitors; HepG2 CAGA-GFP TGF-b/SMAD3 reporter, GFP fluorescence, 18 h; TGF-beta stimulated, 500 pg/mL final; also: % is scaled to controls: 0 for no effect and ±100 for the full control effect; nearly all actives have a fitted effect of over 65% in size
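Inhibition of TGF-beta-driven CAGA-GFP reporter expression in HEPG2 cells is measured by cellular GFP fluorescence after 18 h stimulation with 500 pg/mL recombinant TGF-beta in 1% FBS medium at 37 degrees C.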
HepG2 tox: kills HepG2 cells in TGF-b inhibitor counter-screen | HepG2 CAGA-GFP viability, ATP luminescence, 18 h | Potency, µM (titrated, usually from 46.1 µM), inactives show at the highest dose activity change, negative = cytotoxicity, most hits filed as cytotoxic | actives 0.76% (n = 410,000) | AID 588856
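CellTiter-Glo luminescence gave cytotoxicity after 18 hours at 37 degrees C. The cells were HepG2 CAGA-GFP in 1% FBS DMEM, stimulated with 500 pg/mL TGF-beta after compound addition. %Activity was normalised to no-cell wells (complete cell-killing) and DMSO (no toxicity), and curves were fitted and classified.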
ATXN2 expr inh: reduces ATXN2 reporter expression in HEK-293 cells. AID 1745845. HEK-293 ATXN2-luciferase reporter, luminescence, 24 h. actives 0.72% (n = 360,000). Potency, µM (top dose mostly 57 µM), without a hit: at the top dose activity change, negative = inhibition, most hits filed as inhibitors; also: % is scaled to controls: 0 for no effect and ±100 for the full control effect; nearly all actives have a fitted effect of over 55% in size
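ATXN2-luciferase reporter cells (luciferase flanked by upstream and downstream ATXN2 gene portions) were treated 24 h at 37 °C with compounds at up to 57 uM. SteadyGlo luminescence gave expression; GF-AFC fluorescence gave viability.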
12-LOX inh: blocks human arachidonate 12S-lipoxygenase; P18054; purified 12hLO, xylenol orange hydroperoxide absorbance; Potency, µM (titrated, usually from 108 µM), inactives show at the top dose activity change, negative = inhibition, most hits filed as inhibitors; actives 1.1% (n = 580,000); AID 1671190; also: % is scaled to controls: 0 for no effect and ±100 for the full control effect
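Hydroperoxide product was detected by ferrous iron/xylenol orange as the 573 to 405 nm absorbance ratio. Arachidonic acid at 40 uM (final) was turned over for 30 min at room temperature by 150 nM human 12hLO, pH 7.0 Hepes buffer, after 15 min compound preincubation.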
ATXN viability: cell viability loss in ATXN counter-screen; S2 cells (HEK-293 line with an ATXN2-luciferase reporter) viability, CellTiter-Fluor protease fluorescence, 24 h; Potency, µM (highest dose often 56.7 µM), hits mostly cytotoxic; actives 0.49% (n = 400,000); AID 651635; also: nearly all actives have a fitted effect of over 40% in size
Numbers without * were called inactive; i = inactive; ? = inconclusive; . = not tested or not shown; ! = a repeat was not active; [ ] = remark or other dose. Calls follow the shape of the dose curve; as a rule, active = well fitted curve in the direction sought with a large enough effect; inconclusive = small, poorly fitted or top-dose-only effect, or another doubt; inactive = no such curve, though single readings can be large; an effect the other way counts as inactive or inconclusive. Potency is read from the fitted curve at half-maximal effect.

SMILES | TGFb SMAD3 inh | HepG2 tox | ATXN2 expr inh | 12-LOX inh | ATXN viability
O=C(Nc1ccccn1)c1csc2c1CCCC2 | -18.6% | -15.3% | 56.7% | -1.8% | i
O=C(N/N=C/c1cccc2cccnc12)c1ccccc1O | ? | -15.6% | . | 0.0% | 3.55µM*
COc1ccccc1-c1c(C)oc2cc(OC(C)=O)ccc2c1=O | . | . | . | 31.1% | .
CSc1ncnc2c1ncn2CCCNC1CCN(Cc2ccccc2)CC1 | 3.9% | -1.7% | -26.4% | ? | i
CCc1ccccc1NS(=O)(=O)c1ccc(-c2cnc(C3CC3)o2)cc1 | . | . | . | 5.6% | .
Cc1ccccc1CNC(=O)C1CCCN(c2nnc(C)c3c(C)n(-c4ccccc4)nc23)C1 (stereo not given) | -5.5% | -15.9% | 20µM* | 0.0% | 31.6µM*
O=C1NC2(CCN(Cc3ccc(F)cc3)CC2)COc2ccccc21 | . | . | . | -6.8%[176 µM] | .
CCN(CC(=O)NCc1ccc(F)cc1)CC(O)COCc1cccc(OC)c1 (stereo not given) | 12.6µM* | -40.8% | -1.7% | ? | i
O=C(Nc1ccc2c(c1)OCO2)c1ccccc1SCC(=O)N1CCCC1 | 0.1% | 3.4% | 3.2% | ? | i
Cc1ccc(NC(=O)c2nc[nH]c2C(=O)NC2CCN(C(=O)OC(C)(C)C)CC2)cc1 | 6.7% | 10.4% | -3.9% | 0.0% | i
C[C@H](CO)N1C[C@H](C)[C@@H](CN(C)C(=O)Nc2ccc(C(F)(F)F)cc2)Oc2c(NC(=O)NC3CCCCC3)cccc2C1=O | ? | -32.2% | ? | -10.3% | 28.2µM*
O=C(Nc1cccc(-c2csc(Nc3cccc(C(F)(F)F)c3)n2)c1)c1ccccc1 | ? | -8.9% | ? | -2.4% | 25.1µM*
CC(=O)N1CCN(C(=O)c2ccc3c(ccn3Cc3ccccc3)c2)CC1 | . | . | . | 0.0% | .
NC(N)=N/N=C/c1ccc(OCc2ccccc2)c(OCc2ccccc2)c1 | 17.8µM* | 15.8µM* | 22.4µM* | ? | 22.4µM*
CCSc1oc(-c2ccco2)nc1S(=O)(=O)c1ccc(C)cc1 | -28.1% | -27.9% | -2.0% | ? | i
Brc1ccc(-c2ccc(-c3nnc(-c4ccco4)o3)o2)cc1 | . | . | . | 14.1µM* | .
COc1ccc(CC(=O)Nc2ccc(OC(C)=O)cc2C(=O)O)cc1 | 0.0% | 1.12µM* | . | -11.3% | i
CC[n+]1ccc(/C=C/c2ccc(N(C)C)cc2)c2ccccc21 | 6.31µM* | -40.9% | ? | ? | 8.91µM*
CC(=O)c1c(C)nc2ccc(Cl)cc2c1-c1ccccc1 | . | . | . | -28.0% | .
CCC(=O)OCOc1ccc(/C=C2/CCC(CN(C)C)C2=O)cc1 (stereo not given) | 6.31µM* | -99.5% | ? | 35.5µM* | ?
COc1ccc(CN(C(=O)c2cc3ccccc3s2)C2CC2)cc1 | . | . | . | -4.8% | .
Cc1ccc(CNC(=O)N2CCC3(CC2)Nc2ccccc2-n2cccc23)cc1 | . | . | . | -17.2% | .
CN(C)CCCN(C(=O)CCOc1ccccc1)c1nc2c(F)cccc2s1 | ? | 11.2µM* | -32.2% | 7.3% | .
COc1ccc(C(=O)c2no[n+]([O-])c2C(=O)c2ccc(OC)cc2)cc1 | ? | -95.3% | ? | ? | 28.2µM*
O=C(O)c1c(Cl)c(Cl)c(Cl)c(Cl)c1-c1c2cc(I)c(=O)c(I)c-2oc2c(I)c(O)c(I)cc12 | . | . | ? | 0.863µM* | .
CC(C)=CCc1c2c(c3occ(-c4ccc(O)c(O)c4)c(=O)c3c1O)C=CC(C)(C)O2 | 10µM* | 8.91µM* | 22.4µM* | 39.8µM*! | ?
CCOC(=O)c1ccc(N2CSC3=C(C#N)C(c4cccs4)CC(=O)N3C2)cc1 (stereo not given) | -0.7% | -4.1% | -35.0% | 17.8µM* | i
Brc1cccc(/C=N/Nc2ccc3ccccc3c2)c1 | . | . | . | 5.62µM* | .
COC(=O)c1cccc(NS(=O)(=O)c2c(C)nn(C)c2C)c1 | . | . | . | -5.2% | .
Cc1ccccc1C(=O)N1CCC(C(=O)NCc2coc(-c3cccs3)n2)CC1 | . | . | . | 4.7% | .
